CDC25B CDK2 inh: human CDC25B-CDK2/CyclinA binding inhibition | HTRF CDC25B-CDK2/CyclinA binding, anti-His/anti-Flag; active compounds read high | z-score (no concentration beside the values) | hit rate 0.72% among 94,000; in the data active means z-score above about 3.2
TAR Tat displ: HIV-1 TAR-Tat binding disruption | HIV-1 TAR RNA, Tat peptide displacement FRET; active compounds read high | z-score (concentration not given with the values) | hit rate 0.6% among 100,000 | AID 1259389; active means z-score of 3 or more in at least 2 runs
Numbers stand for hits; - = inactive; . = no result shown. Hits are enriched below; roughly 0.9% of the tested compounds scored in any of these assays.

SMILES	CDC25B CDK2 inh	TAR Tat displ
C=C(C)C(CCC=C(C)C)C12C[C@@H](CC=C(C)C)C(C)(C)C(CC=C(C)C)(C(=O)/C(=C(/O)c3ccc(O)c(O)c3)C1=O)C2=O (stereo not given in full)	.	8.27
COc1cccc(-c2[nH]nc3nc(-c4cccc(O)c4)cc(C(=O)O)c23)c1	-	-
O=S(=O)(c1ccc2c(c1)OCCO2)N1CCc2cc3ccccc3nc21	-	-
O=C1CN(Cc2ccccc2F)S(=O)(=O)c2ccccc2N1Cc1ccc(F)cc1	.	-
COCCNC(=O)c1ccc(N2CCc3ccccc32)s1	.	-
CCc1ccc2nc(Nc3ncc4c(n3)CC(c3ccco3)CC4=O)nc(C)c2c1 (stereo not given)	-	31.6
O=C(O)c1cccc(Nc2cc(N3CCOCC3)c3noc4c3c2C(=O)c2ccccc2-4)c1	-	7
Cc1[nH]c(=O)[nH]c(=O)c1S(=O)(=O)Nc1ccc2oc(-c3ccncc3)nc2c1	.	6.21
COc1ccc2ccccc2c1C1CC(=O)N2CN(c3ccc(F)cc3)CSC2=C1C#N (stereo not given)	-	-
Cc1ccccc1Nc1nc(NCc2ccco2)nc2c1cnn2C	.	-
Cc1c(C2CCN(S(C)(=O)=O)CC2)c2ccccc2n1Cc1ccc(Cl)cc1	.	-
COc1cc2ncc(S(=O)(=O)c3ccccc3)c(N3CCCCC3)c2cc1OC	5.93	-
COC(=O)C1Cc2cc(OC)c(OC)cc2C(Cc2ccc(OC)c(OC)c2)=N1 (stereo not given)	8.89	-
Cc1nc2c(c(C)c1CCC(=O)NCC1CCCO1)c(=O)n(C)c(=O)n2C (stereo not given)	-	-
CCCOc1ccc(C2C(C#N)=C(N)OC3=C2C(=O)CC(C)(C)C3)cc1 (stereo not given)	-	.
Cc1cc2nc(CSc3nc(-c4ccccc4C)nc4cc(=O)[nH]n34)cc(=O)n2o1	.	-
CCC(=O)Nc1ccc2nc(SCC(N)=O)sc2c1	-	-
O=C(NCc1ccc2c(c1)OCO2)Nc1ccc2snnc2c1	-	.
CC1=C(C#N)C(=O)NC(=O)/C1=C\c1ccc(-c2ccccc2)o1	-	.
O=C(/C=C/c1ccc(O)c(O)c1)c1ccc(O[C@@H]2O[C@H](CO)[C@@H](O)[C@H](O)[C@H]2O)c(O)c1O	.	31.2
O=C(O)c1ccc2nc(-c3ccccc3)c(-c3ccccc3)nc2c1	-	-
CCC(C)NC(=O)c1ccc2c(c1)N=C(C)c1cc(C)ccc1S2 (stereo not given)	-	5.9
Cc1ccc(-c2c(C(F)(F)F)nn3c(C)cc(C)nc23)cc1	-	-
Cc1ccc2cc(-c3noc(-c4ccco4)n3)c(=O)[nH]c2c1	-	-
O=C1CC(c2ccco2)Sc2ccccc2N1Cc1ccccc1 (stereo not given)	-	.
SMILES	CDC25B CDK2 inh	TAR Tat displ
Nc1ccc2nc(SCC(=O)Nc3ccc4nc(SCC(=O)NC5CC5)sc4c3)sc2c1	19.1	.
CN(C)CCNC(=O)C1CCCN(S(=O)(=O)N2CCOCC2)C1 (stereo not given)	.	-
COC(=O)c1sc2ccccc2c1S(=O)(=O)Nc1ccc(N(C)C)cc1	.	-
Cc1cc(C)n(Cc2c(C(=O)N3CCN(c4ncccn4)CC3)noc2C)n1	.	-
Cc1ccc(C(C)C)c(OCC(=O)Oc2ccc(-n3cnnn3)cc2)c1	-	-
COc1ccc(-c2nc(=S)c3c([nH]2)Oc2ccccc2C3)cc1OC	-	-
CCOC(=O)c1c(N)sc(SSc2sc(N)c(C(=O)OCC)c2C)c1C	4.4	.
O=C(Oc1cc(O)cc2c1C[C@@H](OC(=O)c1cc(O)c(O)c(O)c1)[C@@H](c1cc(O)c(O)c(O)c1)O2)c1cc(O)c(O)c(O)c1	.	31
CCOc1ccc(S(=O)(=O)c2c[nH]c3ccc(F)cc3c2=O)cc1	-	-
COC(=O)c1cc2sccc2n1CC(=O)N(C)c1ccccc1	-	-
Nc1ccc2nn(-c3cccc(Cl)c3)nc2c1	-	4
O=C(Nc1c(C(=O)N2CCOCC2)oc2ccccc12)c1cccs1	.	-
CN1CCc2c(sc(-n3cccc3)c2CNC(=O)Nc2cccc3c2CCCC3)C1	.	-
CNc1n[nH]c(N)c1-c1nc(-c2ccc(OC)cc2)no1	-	-
COC(=O)c1c(SCC(=O)Nc2ccc(F)c(F)c2)[nH]c2ccc(Cl)cc2c1=O	.	-
CCOc1ccc(-c2n[nH]c3c2cnc2cc4c(cc23)OCCO4)cc1	15	17
Nc1ccc(O)c(-c2nc3ccc(N)cc3s2)c1	-	36
NC(=O)CSc1nc2ccc(NC(=O)c3ccco3)cc2s1	12.2	-
Cn1c(=O)n(Cc2ccccc2)c(=O)c2c1[nH]c(=S)n2Cc1ccccc1	-	.
O=c1c(O)cccc2c([C@H]3Oc4cc(O)cc(O)c4C[C@H]3O)cc(O)c(O)c12	.	11.9
CC1(C)CC(=O)C2=C(C1)Nc1ccccc1N(C(=O)NCC1CCCO1)C2c1ccccc1 (stereo not given)	.	-
CCCSCCCNC(=O)C(C)n1nc(CC)n2c(cc3occc32)c1=O (stereo not given)	-	-
COC(=S)Nc1cccc(C(F)(F)F)c1	-	.
O=c1[nH]c2cc3c(cc2c(=O)n1CCc1nc(-c2ccccn2)no1)OCO3	.	-
COc1ccc(N2CSC3=C(C#N)C(c4c(OC)ccc5ccccc45)CC(=O)N3C2)cc1 (stereo not given)	6.43	-
SMILES	CDC25B CDK2 inh	TAR Tat displ
O=C1C(c2ccccc2)=C(Nc2ccc(F)cc2)c2ccccc21	-	-
CCCCC(CC)CNS(=O)(=O)c1cc(Br)cc2c1N(C(=O)C1CC1)CC2 (stereo not given)	-	-
COc1cccc(-c2nc3c(c(=O)[nH]2)Cc2cccc(OC)c2O3)c1O	-	11.6
Cc1cc2oc(C(=O)Nc3ccc(S(=O)(=O)Nc4onc(C)c4C)cc3)cc(=O)c2cc1C	-	4.4
Cc1ccc(NC(=O)Nc2nnc(CC(=O)Nc3ccccc3)s2)cc1	-	.
O=C(COc1cc2oc(=O)c3c(c2cc1Cl)CCC3)c1ccc2ccccc2c1	-	.
C=CCSc1ncc(Cl)c(C(=O)Nc2sc3c(c2C(=O)NCC2CCCO2)CCC3)n1 (stereo not given)	-	-
O=c1oc(-c2ccccc2)cc(Cl)c1Cl	14	-
O=C1c2cccc(O)c2C(=O)c2c(O)cc(CO)cc21	.	6.22
FC(F)(F)C(=C(NC(=S)N1CCCCCC1)C(F)(F)C(F)(F)F)C(F)(F)F	5.7	.
CC(=O)N1c2ccc(S(=O)(=O)N(C)CC(=O)NCc3ccco3)cc2CC1C (stereo not given)	.	-
O=C(O)c1cc(-c2cc(C(=O)O)c3ccccc3n2)nc2ccccc12	-	-
CC1Cc2ccccc2N1S(=O)(=O)c1ccc2c(c1)N(C)CCO2 (stereo not given)	.	-
Cc1ccc(S(=O)(=O)NC(=O)Nc2ncc3c(n2)CC(c2ccco2)CC3=O)cc1 (stereo not given)	8.34	-
CCCC(=O)Nc1nnc(SCc2nc3cc(C)c(C)cc3[nH]c2=O)s1	.	-
Nc1ccc(-c2nc3ccccc3s2)c(Cl)c1	-	-
Cc1ccc(C(=O)Nc2ccc(S(=O)(=O)Nc3onc(C)c3C)cc2)o1	-	.
COc1cccc2c1Oc1[nH]c(-c3ccccc3F)nc(=S)c1C2	-	-
COc1ccc(S(=O)(=O)N(C(=O)c2ccco2)c2cc3sc(=O)oc3c3ccccc23)cc1	16	-
CC1CCCN(S(=O)(=O)c2ccc(CN3C(=O)c4cccnc4C3=O)s2)C1 (stereo not given)	.	-
COC(=O)c1cc2sccc2n1CC(=O)c1ccccc1	9.2	-
O=C(Cn1c(=O)oc2cc(Cl)ccc21)NCc1ccco1	.	-
COCCNc1ncnc2onc(-c3cccc(Cl)c3)c12	-	-
CN1CCN(c2cc(NCC(=O)O)c3c4c(onc24)-c2ccccc2C3=O)CC1	3.85	-
CC(=O)N1N=C(c2cc(C3CC3)nc3ccccc23)OC1c1ccccc1 (stereo not given)	.	-
SMILES	CDC25B CDK2 inh	TAR Tat displ
COc1ccc(-c2nc(=S)c3c([nH]2)Oc2ccccc2C3)cc1O	10.3	-
Cc1c(CCOC(=O)C2C3CC4CC(C3)CC2C4)sc[n+]1CC(=O)c1ccc(Br)cc1 (stereo not given)	9.1	.
CSc1nn(CC(=O)Nc2ccc(F)cc2)c(N)c1S(=O)(=O)c1ccc(Cl)cc1	.	-
COc1cccc2c1Oc1nc(-c3cc(Br)ccc3O)[nH]c(=O)c1C2	-	17.7
N#CC1=C2SCN(c3ccccc3F)CN2C(=O)CC1c1cccc(Br)c1 (stereo not given)	-	-
CC(=O)Nc1ncc2c(n1)CC(c1ccco1)CC2=O (stereo not given)	-	-
